CSC inhib – cancer stem cell inhibition; inhibition, % at 7.5 µM; 300,000 tested, 1.1% active; cancer stem cell-like cells viability, luminescence; in the data active = inhibition above about 75%; tested in HMLE shEcad cells
MPTP inh – permeability transition pore inhibition; isolated mouse mitochondria, Ca2+ swelling absorbance, 30 min; AID 602449; 360,000 tested, 1.4% active; inhibition, % at 10 µM;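 active = inhibition of 50% or more, scaled per plate between neutral and stimulator controls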;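 note: 0% = DMSO wells given calcium and 100% = 1 mM EGTA wells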
Gli-Sufu antag – Gli-Sufu pathway antagonism; AID 588413; 340,000 tested, 0.74% active; Sufu-KO-LIGHT fibroblasts, Gli luciferase reporter luminescence; inhibition, % at 5 µM;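 active = inhibition above about 55%, limit read from the data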;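 note: 0% = DMSO-treated cells and 100% = wells with medium but no cells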
NR3A LBD binder – modulators (binders) of human NR3A ligand-binding domain; NR3A LBD differential scanning fluorimetry, Tm shift; 0% = protein alone, 100% = glycine-bound protein; AID 1259313; 340,000 tested, 2.5% active; Tm shift relative to glycine control, % at 25 µM;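 active = melting temperature shift of at least 10% of the positive control shift, at one fixed dose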
Beta apoptosis – blocks beta cell apoptosis; INS-1E cytokine-induced death, ATP luminescence, 48 h; percent of positive-control rescue, neutral wells zero; protection from apoptosis, % (test concentration not listed); 300,000 tested, 0.8% active;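 active = Every replicate reaches about 75%, or at least half do and their mean reaches it too, limit read from the data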;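 note: 0% = cytokine-treated negative control wells and 100% = positive control rescue; higher means more ATP so stronger rescue from cytokine killing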
Mdm2 MdmX PPI – inhibitors of human Mdm2/MdmX interaction; O15151+Q00987; inhibition, % at 8 µM; 330,000 tested, 3% active; SaOS-2 split-luciferase Mdm2/MdmX complementation, luminescence;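 active = inhibition of at least 50% at 8 µM in the primary screen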
* = called active by the depositor; / = no result shown. Hits are enriched below; roughly 6.6% of the tested compounds scored in any of these assays.

SMILES | CSC inhib | MPTP inh | Gli-Sufu antag | NR3A LBD binder | Beta apoptosis | Mdm2 MdmX PPI
CC(=O)Nc1cccc(C(=O)OCC(=O)N2CCN(C(=O)COC(=O)c3cccc(NC(C)=O)c3)CC2)c1 | / | 1 | -8 | 0 | / | /
O=[N+]([O-])c1ccc2nc(-c3ccccc3)[nH]c2c1 | 9 | 47 | -83 | 16* | 11 | -196
COc1ccc(NC2CCCN(C(=O)c3ccccc3N3CCOCC3)C2)cc1OC (stereo unspecified) | -10 | -1 | -5 | -2 | 1 | 4
COC(=O)CC1COc2ccccc2N1C(=O)/C=C/c1ccccc1 (stereo unspecified) | -1 | 1 | 9 | 0 | 7 | 8
Cc1nn(-c2ccccc2)c(Cl)c1/C=N/NS(=O)(=O)c1ccc(Br)cc1 | -12 | 41 | -3 | 17* | 6 | -20
CCOc1ccc2nc(SCc3cccc(C)c3)nc(C)c2c1 | 0 | 42 | -34 | 15* | 3 | -31
COc1ccc(-c2ccc(C)cc2)cc1[C@H]1[C@H]2C=CC[C@@H](C)[C@@H]2C(=O)N1Cc1ccccc1 | -2 | -1 | 7 | -1 | 6 | 39
O=c1oc([C@@H](O)c2ccccc2)cc2ccccc12 | -9 | -2 | -21 | 10* | -8 | -8
c1ccc(Cn2c(-c3ccccc3)nc3nc4ccccc4nc32)cc1 | / | 0 | 7 | 18* | 11 | 3
COc1ccc(Cn2cccc(NC(=O)Nc3cccc(OC)c3)c2=O)cc1 | -4 | 6 | -6 | -11 | 3 | 1
O=C(Nc1ccc(COc2ccccc2)cc1)c1cccc([N+](=O)[O-])c1 | 15 | 24 | -12 | 22* | 5 | 30
CC(/C=N/NC(=O)c1cc(C(C)(C)C)[nH]n1)=C\c1ccccc1 | 3 | -1 | 2 | -7 | 9 | 7
O=C(NCCc1ccccc1)c1cc(-c2ccccc2)c(N2CCOCC2)s1 | 81* | 0 | -12 | -1 | 5 | 0
O=C(N/N=C/c1ccc(O)cc1)c1csc2ccccc12 | 0 | 0 | -17 | 23* | -4 | 12
Cc1ccc(NC(=O)C2CCN(S(C)(=O)=O)CC2)c(C)c1 | -12 | 0 | -7 | -1 | 1 | 23
Cc1cccc(OCC(=O)NCC(C)(C)N2CCOCC2)c1 | / | 0 | -21 | 2 | -10 | -19
Oc1nc(Nc2cccc(Cl)c2)sc1/C=C1\C=Nc2ccccc21 | 109* | 33 | -1 | 37* | -3 | 0
COc1ccc(C(=O)N/N=C/c2ccc(OC(=O)c3ccccc3)cc2)cc1 | 12 | 1 | -17 | 1 | 1 | 4
O=C(Cc1cccc(NC(=O)C2CCCN(C(=O)CCc3ccccc3)C2)c1)Nc1ccc(C(=O)N2CCCCC2)cc1 (stereo unspecified) | / | 0 | 8 | -1 | / | /
O=C(Nc1c2c(nn1-c1ccccc1)CS(=O)C2)c1ccco1 (stereo unspecified) | -2 | -1 | 2 | 17* | -5 | 7
COc1cccc(C(=O)Nc2nc(-c3ccncc3)cs2)c1 | 13 | 2 | 29 | -17 | 1 | 1
O=C(NNC(=O)c1cccc2ccccc12)c1ccc(Cl)cc1Cl | / | 0 | -11 | 23* | / | /
O=S1(=O)CC(N2CCSCC2)CN1Cc1cn(Cc2ccc(F)cc2)nn1 (stereo unspecified) | / | 0 | / | / | / | /
O=C(NC12CC3CC(CC(C3)C1)C2)c1ccc(-c2cccc(Cl)c2)o1 | 95* | 41 | -5 | -5 | 16 | 28
C(=Cc1c[nH]c2ccccc12)c1ccc2ccccc2n1 | / | 2 | -63 | 22* | / | /
SMILES | CSC inhib | MPTP inh | Gli-Sufu antag | NR3A LBD binder | Beta apoptosis | Mdm2 MdmX PPI
CCOc1ccc(N=C2SCC(=O)N2CC)cc1 | -2 | 2 | 4 | -1 | 1 | 8
CCOC(=O)C1CCN(C(=O)COC(=O)CN(C)S(=O)(=O)c2ccc(NC(C)=O)cc2)CC1 | -21 | 0 | -4 | 10* | -1 | 27
O=C(Cn1nnc2ccccc21)Nc1ccccc1[N+](=O)[O-] | / | 0 | -7 | 2 | 0 | -6
Cc1ccc(Oc2ncccc2/C=N/OCc2ccc(Cl)cc2Cl)cc1 | 6 | 0 | -4 | 14* | 2 | -28
O=C(/C=C\c1ccccc1)Nc1ccc(NC(=O)c2ccco2)cc1 | 31 | -1 | -18 | 25* | -2 | 11
COC(=O)c1ccc(N=c2sc(C(=O)OC)cc(=O)n2C)cc1 | / | -2 | -17 | 0 | / | /
CC(NC(=O)c1ccccc1NS(C)(=O)=O)c1ccccc1 (stereo unspecified) | -3 | -4 | 5 | 20* | -4 | 9
CC(C)(C)NC(=O)C(c1ccc(O)cc1)N(Cc1ccc2c(c1)OCO2)C(=O)CCl (stereo unspecified) | / | -2 | / | / | / | /
O=C(CN1C(=O)c2ccccc2S1(=O)=O)c1ccc(Cl)cc1Cl | -3 | 0 | 90* | -2 | -1 | 24
O=C(CCl)Nc1cc(SCC(O)CO)cc([N+](=O)[O-])c1 (stereo unspecified) | / | 0 | 63* | -1 | / | /
CS(=O)(=O)c1nsc2nc(=O)c(/C=C3\C=Nc4ccccc43)c(N)n12 | -14 | 4 | -7 | 39* | 3 | -10
CC12CCC(=O)C=C1CCC1C2CCC2(C)C(C(=O)CO)CC(O)C12 (stereo unspecified) | / | 0 | 4 | -2 | / | /
Cc1cc(NC(=O)c2oc3ccccc3c2C)ccc1-n1cnnn1 | -9 | 0 | -11 | 23* | 5 | 4
COc1ccc(-c2nnc(SCC(=O)/C(C#N)=C(\C)N)o2)cc1 | -11 | 0 | -60 | 13* | -3 | -3
Cn1c(SCC(=O)NCc2ccccc2)nc2c([nH]c3ccccc32)c1=O | 10 | / | / | / | -2 | 29
CC[N+](C)(CC)CC(O)COCC1COc2ccccc2O1 (stereo unspecified) | -6 | -9 | -11 | 0 | -10 | 10
COc1ccc2c(c1)Cc1sc(NC(=O)c3cccs3)nc1-2 | -3 | -2 | -92 | 25* | 10 | -87
COc1ccc(C=NNc2ccc(S(=O)(=O)Nc3ccccc3C(=O)O)cc2[N+](=O)[O-])c(OC)c1 | 40 | 41 | -1 | 457* | -4 | 15
COc1ccc(CCNCC(O)COc2cccc(C(C)=O)c2)cc1OC (stereo unspecified) | / | 0 | 15 | -9 | / | -26
O=C(O/N=C\c1ccc(N2CCCCC2)c([N+](=O)[O-])c1)c1ccc(Cl)cc1Cl | 23 | -2 | -32 | 1 | 0 | 9
Cc1cccc(NCC(=O)N/N=C\c2c[nH]c3ccccc23)c1 | 28 | 1 | -17 | 16* | -12 | 39
COc1ccc(NC(=O)CCCC(=O)NCCc2ccc(OC)c(OC)c2)cc1 | -3 | 0 | / | -1 | -3 | 15
CCCCCCCCCCCCCCCCn1cc[n+](CC(C)=O)c1 | / | 16 | 73* | -2 | / | /
C=C1C(C(=O)Nc2ccc(OCC)cc2)C1C(=O)Nc1ccc(OCC)cc1 (stereo unspecified) | 0 | 1 | 1 | -1 | -3 | 37

Bioassay records (PubChem)
